# Shiga inhibitor: A qHTS for Small Molecule Inhibitors of Shiga Toxin; AID 2315, 2010; inhibition, % at 38.7 µM; hit rate 9.2% among 290,000; Vero cells, Shiga toxin protein synthesis inhibition reporter; in the data active means inhibition mostly above about 28%, no sharp cut-off; inactive means mostly below about 43%; further: 0% is about no effect
# Sm TGR inh: qHTS Assay for the Inhibitors of Schistosoma Mansoni Peroxiredoxins; Schistosoma mansoni thioredoxin glutathione reductase (TGR), Q962Y6; Potency, µM (series often up to 114 µM), for the others: at the highest dose activity change, negative = inhibition, most hits filed as inhibitors; purified TGR, DTNB reduction, TNB absorbance 405 nm; hit rate 3% among 360,000; AID 485364, 2010; active means well fitted inhibition curve with a large enough effect; inconclusive means small, poorly fitted or top-dose-only effect; inactive means no such curve, though single readings can be large or run the other way; further: potency means the concentration at half of the fitted maximal effect; on the % scale 0 is the no-effect control and ±100 the full control effect; nearly all actives have a fitted effect of over 60% in size
#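 TGR 20 nM + NADPH 100 uM (dispensed conc.), cpd preinc 15 min RT; start with NADPH (500 uM addition) then DTNB (15 mM addition). Kinetic TNB absorbance, 405 nm filter. Four-parameter Hill fit across titration.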
# CHX counter: Cycloheximide Counterscreen for Small Molecule Inhibitors of Shiga Toxin; hit rate 12% among 300,000; cell reporter, cycloheximide protein synthesis inhibition counterscreen; max response, %; AID 2314, 2010; in the data active means max response mostly above about 13%, no sharp cut-off; inactive means mostly below about 14%; further: read at 38.3 µM for the half of the compounds with a filed dose; 0% is about no effect
# FMDV inh: High Throughput Screening for Foot and Mouth Disease Virus Antivirals; FMDV antiviral cell-based qHTS; Potency, µM (series often up to 57.9 µM), without a hit: at the top dose activity change, negative = inhibition, actives largely listed as inhibitors; hit rate 1.2% among 410,000; AID 1159524, 2015; calls by dose curve; tested in HEK293T cells; further: read-out not given here; potency means the concentration at half of the fitted maximal effect; on the % scale 0 is the no-effect control and ±100 the full control effect; nearly all actives have a fitted effect of over 45% in size
# An asterisk follows results filed as active; ? = inconclusive; . = not tested or not shown; ! = not confirmed by another sample. Compounds with a hit are over-represented: about 12% of the library has one in this group of screens.
SMILES,Shiga inhibitor,Sm TGR inh,CHX counter,FMDV inh
O=C(OCc1nnc(-c2ccccc2)o1)C12CC3CC(CC(Br)(C3)C1)C2,56.4*,0.5%,35.5*,9.7%
O=C(NCCc1ccccc1)c1c2c(nc3ccccc13)C(=O)N(C1CCCCC1)C2,.,9.4%,.,3.1%
CC(C)c1cnc2c(c1SCC(=O)c1ccc(Cl)cc1)c(=O)n(C)c(=O)n2C,.,-9.9%,.,?
CCCCN(CCCNC(=O)c1ccc2c(c1)NC(=O)CN2C)c1ccccc1,.,.,.,22.4µM*
CCCNC(=O)Cn1nc(C)c2c(C)n(-c3ccccc3)nc2c1=O,.,-0.5%,.,-11.9%
Cc1cccc(OCc2nc(C#N)c(NCCN(C)C)o2)c1,-1.8,-35.1%,5.2,-14.5%
CCNC(=S)N/N=C1\CCCCc2ccccc21,7.8,?,-0.7,-23.1%
COc1ccc(-c2csc(N(CC(C)C)C(=O)c3ccco3)n2)cc1,.,-13.0%,12.1,-13.1%
COc1ccc([N+](=O)[O-])cc1C1NN=C(c2ccccc2O)S1 (stereo unspecified),25.1,-17.4%,9.1,17.0%
N#C/C(=C(/O)c1ccc(C(=O)c2ccccc2)cc1)c1nc2ccccc2[nH]1,-9.3,2.0%,-2.6,-0.1%
O=C(Nc1ccc(CN2CCCCC2)cc1)c1ccc2c(c1)OCO2,33.7*,-18.4%,20.4*,17.7%
CCOC(=O)C(NC(=O)C(Cc1ccc(N(CCCl)CCCl)cc1)NC(C)=O)C(C)C (stereo unspecified),5.7,.,-2.2,-8.9%
CCc1ccc2nc(N3C(=O)C(O)=C(C(=O)c4ccco4)C3c3cccs3)sc2c1 (stereo unspecified),58.8*,-25.3%,28.7*,25.9%
CS(=O)(=O)c1ncc(N(Cc2ccco2)Cc2cccs2)c(C(=O)Nc2ccccc2F)n1,.,-6.7%,.,-23.1%
Cn1c(=O)c(=O)n(C)c2cc(S(=O)(=O)Nc3ccc4c(c3)OCCO4)ccc21,115.2*,-21.5%,61.6*,39.8µM*
CC(C)c1ccc(NC(=O)c2cc(S(=O)(=O)NCc3ccccc3Cl)ccc2F)cc1,.,0.3%,.,7.4%
C/C(=N\NC(=S)NC1CCCCC1)c1ccccc1,59.2,3.0%,11.8*,-22.9%
O=C(CN1C(=O)CC(c2ccco2)Sc2ccccc21)Nc1ccccc1F (stereo unspecified),14.2,25.1µM*,-2.1,3.6%
COc1ccccc1NC(=O)c1cc2cc3ccc(OC)c(Cl)c3nc2s1,.,-8.2%,.,-9.5%
O=c1cc(-c2cccc(Cl)c2)oc2cccc(O)c12,97.2,?,26.7*!,34.5%
CC(=O)Nc1ccc(SCc2csc(C)n2)cc1,47.3*,-17.7%,14.5,13.5%
Cc1cc(C)c2nc(SCC(=O)Nc3cc(C)on3)c(C#N)cc2c1,-3.7,4.6%,-1.5,-0.5%
c1ccc(Oc2cccc(CN3CCOCC3)c2)cc1,-14.2,-0.7%,27.9*,-16.9%
COc1ccccc1C(=O)Nc1ccnn1C1CCN(C(=O)C2CCOC2)CC1 (stereo unspecified),31.8,0.9%,12.9*,14.4%
CCCCOc1ccc(CN2CCSCC2)cc1,42.1*,7.1%,29.5*,26.2%
SMILES,Shiga inhibitor,Sm TGR inh,CHX counter,FMDV inh
Cc1ccc(-c2nc(CS(=O)CC(=O)N3CCN(c4ccccc4)CC3)c(C)o2)cc1 (stereo unspecified),-14.4,-14.7%,-4.7,4.3%
O=C(NC1CC1)[C@@H]1C[C@H](Sc2nc3ccccc3[nH]2)CN1CC1CCCCC1,.,.,.,-9.5%
COc1ccc(-c2nc(CSCC(=O)NCCc3ccc(C)cc3)c(C)o2)cc1OC,.,-11.3%,.,-26.1%
CCc1ccc(-n2c(C)nnc2SCc2nc(-c3ccc(OC)cc3)no2)cc1,.,2.6%,.,?
CCOc1cc(Cn2c(-c3ccc(O)c(OCC)c3)nc3ccccc32)ccc1O,.,-1.1%,.,-21.2%
CCn1cc(C(=O)NCc2ccco2)c2cc(OC)c(OC)cc2c1=O,-8.5,?,20.8*,-23.4%
COc1ccc(/C=N/OCC(=O)N2CCCC2)c(OC)c1,29.8,-2.2%,16.9*,0.0%
COc1cc(/C=C2\COC/C(=C\c3cc(OC)c(OC)c(OC)c3)C2=O)cc(OC)c1OC,43.9*,?,27.9*,3.55µM*
O=C(c1cc2ccccc2oc1=O)N1CCN(c2ccc(Cl)cc2)CC1,.,0.8%,.,-19.0%
O=C(Nc1ccccc1)C1=C(c2ccccc2)S(=O)(=O)CCS1(=O)=O,44.8*,0.251µM*,22.6*,14.1µM*
Cc1ccc(NCc2ccccc2O)c(C)c1,48.0*,5.7%,19.8*,7.3%
O=S(=O)(Nc1c(Br)cc(Br)c2cccnc12)C1CCCCC1,-0.7,.,-7.3,.

# Source: PubChem BioAssay (National Center for Advancing Translational Sciences (NCATS))
